High-throughput results (PubChem BioAssay)
Hits are enriched below; roughly 2.9% of the tested compounds scored in any of these assays.
Rtt109 HAT inh: inhibitors of Candida albicans Rtt109/Vps75 histone acetyltransferase; Q5AAJ8; purified Rtt109/Vps75, ThioGlo CoA-SH fluorescence, 4 h; inhibition, % at 34.9 µM; 330,000 compounds, 0.16% hits;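 active = inhibition of at least 50% in every replicate; inconclusive = best replicate reaches 50% inhibition but some replicates fall short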
Target sequence (Q5AAJ8 whole entry, looked up): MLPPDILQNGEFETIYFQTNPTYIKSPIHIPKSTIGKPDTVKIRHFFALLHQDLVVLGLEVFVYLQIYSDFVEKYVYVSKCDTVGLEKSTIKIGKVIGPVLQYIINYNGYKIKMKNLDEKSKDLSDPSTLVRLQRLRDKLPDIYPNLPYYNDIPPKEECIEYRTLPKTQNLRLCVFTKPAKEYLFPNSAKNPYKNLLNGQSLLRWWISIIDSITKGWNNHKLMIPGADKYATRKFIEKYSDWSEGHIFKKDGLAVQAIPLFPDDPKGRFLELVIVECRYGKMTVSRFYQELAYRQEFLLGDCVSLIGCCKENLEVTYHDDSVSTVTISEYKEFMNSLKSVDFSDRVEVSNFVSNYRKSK
Myeloid diff MLP: myeloid differentiation induction. ER-HoxA9 myeloid progenitors, lysozyme-GFP differentiation, flow cytometry. calls only at 10 µM. 360,000 compounds, 1% hits. AID 624256;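 active = normalized GFP-positive differentiation at or above the plate's own cutoff, the solvent-only control mean plus 3 SD; inconclusive = no clear call, values can overlap the other calls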;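 also: cells exposed to compound for four days before flow analysis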
Cardio protect: myocardial damage modulation in H9c2 cells | 360,000 compounds, 0.63% hits | H9c2 cardiomyocytes, H2O2 injury protection, ATPLite, 2 h | protection from H2O2 cell death, % at 20 µM | AID 588492;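 active = compounds giving at least 50% protection of heart cells from peroxide-induced death in the single-dose screen, raw or plate-pattern-corrected value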
HGIII-sPLA2 inh: Inhibits HGIII-sPLA2 liposome hydrolysis, primary screen; inhibition, % at 12.2 µM; QFRET BODIPY PC-A2 liposome hydrolysis, fluorescence; 370,000 compounds, 0.56% hits; Q9NZ20;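 active = inhibition above mean plus 3 SD of compounds lying within the high and low control bounds, cut at about 19% in these data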
ABHD5 PLIN5 PPI: blocks binding of human ABHD5 to perilipin-5 | Q00G26+Q8WTS1 | Split G. princeps luciferase complementation, luminescence, 4 h | inhibition, % at 4 µM | 360,000 compounds, 0.78% hits | AID 602281;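 active = inhibition above the mean inhibition across every tested compound plus 3 SD, cut at about 22% in these data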
DAGLB inh: blocks human DAGLB lipase activity | Q8NCG7 | HEK293T DAGLB membrane lysate, EnzChek fluorogenic substrate | inhibition, % at 5.17 µM | 340,000 compounds, 0.059% hits | AID 504411; in the data active = inhibition above about 34%
DAGLB confirm: DAGLB (human) inhibition, confirmation screen | shares compounds with DAGLB inh | HEK293T DAGLB membrane lysate, EnzChek fluorogenic substrate | inhibition, % at 5.17 µM | 190 compounds, 73% hits | AID 504445;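 active = mean inhibition over triplicate wells above a set limit taken from the primary lipase screen, cut at about 34% in these data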
ABHD5 PLIN5 conf: ABHD5-PLIN5 interaction inhibition, confirmed | 2,200 compounds, 67% hits | biochemical ABHD5-PLIN5 interaction, luminescence | shares compounds with ABHD5 PLIN5 PPI | inhibition, % at 4 µM; in the data active = inhibition above about 23%
HNF4 split-luc: counter-screen for ABHD5-PLIN5 inhibitors: HNF4 split-luciferase. 2,200 compounds, 77% hits. HNF4 dimerization, luminescence, biochemical. shares compounds with ABHD5 PLIN5 PPI. inhibition, % at 4 µM;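 active = mean inhibition across replicate wells exceeding the computed hit threshold, cut at about 13% in these data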;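 also: light from luciferase halves that rejoin when HNF4 fusion proteins dimerize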
Each line names hits and unclear results; the compound was inactive in the other large screens (follow-up assays come after a bar, where shown).

CCCCCc1nc2c(c(=O)c3ccccc3n2C)c(=O)n1C1CCCCCC1	Myeloid diff MLP active
NP(=O)(OCCCc1ccccc1)Oc1ccc(Cl)cc1 (stereo not given)	DAGLB inh 35 | DAGLB confirm 35
O=C1NC(=O)C(=Cc2ccc(-c3cc(Cl)ccc3[N+](=O)[O-])o2)C(=O)N1	Myeloid diff MLP active
COC(=O)[C@]12OC[C@]34C([C@@H](O)[C@@H]1O)[C@]1(C)CC(=O)C(O)=C(C)[C@@H]1C[C@H]3OC(=O)[C@H](O)[C@@H]24 (stereo not given in full)	none
N#C/C=C/C#N	none
CC1=C(O)C(=O)C=C2C1=CC=C1C2(C)CCC2(C)C3CC(C)(C(=O)O)CCC3(C)CCC12C (stereo not given)	Myeloid diff MLP inconclusive, ABHD5 PLIN5 PPI 95 | ABHD5 PLIN5 conf 102 | HNF4 split-luc 106
O=c1[nH]c(=O)n(-c2cccc(Cl)c2)c(O)c1/C=N/c1ccccn1	ABHD5 PLIN5 PPI 26 | ABHD5 PLIN5 conf inactive | HNF4 split-luc 27
O=C(O)CCn1cc(C=C2C(=O)NC(=O)NC2=O)c(-c2ccc(Br)cc2)n1	ABHD5 PLIN5 PPI 25 | ABHD5 PLIN5 conf 69 | HNF4 split-luc 71
CCCC(CCC)C(=O)OC[N+](C)(C)CCOC(=O)C(O)(c1ccccc1)C1CCCC1 (stereo not given)	Rtt109 HAT inh 57
CSc1nc(N)c(N=Nc2ccc([As](=O)(O)O)cc2)c(=O)[nH]1	ABHD5 PLIN5 PPI 66 | ABHD5 PLIN5 conf 68 | HNF4 split-luc 52
COC(=O)C1=C(c2ccc(OC(F)(F)F)cc2)C[C@@H]2CC[C@H]1N2C(=O)NC1CC1	none
CNC(=O)Oc1cccc(-c2cn3cc(OC(=O)NC)ccc3n2)c1	none
CC(C)c1ccc(N2C(=O)NC(=O)/C(=C/C=C/c3ccco3)C2=O)cc1	Myeloid diff MLP active, ABHD5 PLIN5 PPI 22
CCc1ccc(N2C(=O)NC(=O)/C(=C\C=C\c3ccco3)C2=O)cc1	ABHD5 PLIN5 PPI 22
COc1ccccc1N1C(=O)CC(=O)NC1=O	ABHD5 PLIN5 PPI 27 | ABHD5 PLIN5 conf inactive | HNF4 split-luc 36
CNC(=O)Oc1ccc2c(c1)C(=O)c1ccccc1CO2	Myeloid diff MLP active
COC(=O)C1=C(c2ccc(F)cc2OCc2ccccc2)C[C@@H]2CC[C@H]1N2C(=O)NC1CCN(Cc2ccccc2)CC1	none
CCOc1cccc(N2C(=O)CC(=O)NC2=O)c1	none
CC(=O)n1cc(C=C2C(=O)NC(=O)NC2=O)c2ccccc21	none
Cc1ccc(N2C(=O)NC(=O)/C(=C/C=C/c3ccco3)C2=O)cc1	none
COCCNC(=O)Cn1cc(C=C2C(=O)NC(=O)NC2=O)c2ccccc21	ABHD5 PLIN5 PPI 22
CC(C)(C)c1cc(O)ccc1O	none (no result: Rtt109 HAT inh, Myeloid diff MLP, Cardio protect, ABHD5 PLIN5 PPI, DAGLB inh)
CCOC(=O)C1(c2ccccc2)CCN(CCC(=O)Nc2ccc(F)cc2)CC1	none
N=Cc1c(O)n(-c2cccc(Cl)c2)c(=O)[nH]c1=O	none
O=C1NC(=O)N(Cc2ccccc2)C(=O)/C1=C\c1ccco1	none
COc1cccc(N2C(=O)CC(=O)NC2=O)c1	ABHD5 PLIN5 PPI 27 | ABHD5 PLIN5 conf inactive | HNF4 split-luc 32
CN1C2CCC1/C(=C/c1ccccn1)C(=O)/C2=C\c1ccccn1	Myeloid diff MLP inconclusive, ABHD5 PLIN5 PPI 98 (no result: Rtt109 HAT inh) | ABHD5 PLIN5 conf 104 | HNF4 split-luc 109
COc1ccc2[nH]c3c(c2c1)CCNC3C (stereo not given)	none
O=P1(NCCCn2cc[n+](Cc3nc4ccccc4[nH]3)c2)C=C(c2ccccc2)OC(c2ccccc2)=C1	Rtt109 HAT inh inconclusive, ABHD5 PLIN5 PPI 26 | ABHD5 PLIN5 conf inactive | HNF4 split-luc inactive
CCc1ccc(N2C(=O)CC(=O)NC2=O)cc1	ABHD5 PLIN5 PPI 24 | ABHD5 PLIN5 conf inactive | HNF4 split-luc 16
COC(=O)C1=C(c2ccccc2OCc2ccccc2)C[C@@H]2CC[C@H]1N2C(=O)NC1CCN(Cc2ccccc2)CC1	Myeloid diff MLP active
COc1ccc2c3c([nH]c2c1)C(C)NCC3 (stereo not given)	Myeloid diff MLP active
COc1ccc(C(c2nnnn2-c2c(C)cccc2C)N2CCC3(CC2)C(=O)NCN3c2ccccc2)cc1 (stereo not given)	none (no result: Rtt109 HAT inh, DAGLB inh)
O=C1NC(=S)NC(=O)C12C(c1ccc(F)cc1)NC(=S)NC2c1ccc(F)cc1 (stereo not given)	ABHD5 PLIN5 PPI 24 | ABHD5 PLIN5 conf 79 | HNF4 split-luc 63
CN1/C(=C\C=C2C(=O)NC(=S)NC2=O)C(C)(C)c2ccccc21	Myeloid diff MLP active
Cc1ccc(C(O)P(=O)(Oc2ccccc2)Oc2ccccc2)cc1 (stereo not given)	none
Cc1cc(C)cc(N2C(=O)NC(=O)/C(=C\C=C\c3ccco3)C2=O)c1	Cardio protect 61, ABHD5 PLIN5 PPI 23
O=C1NC(=S)NC(=O)C12C(c1ccccc1)NC(=S)NC2c1ccccc1 (stereo not given)	ABHD5 PLIN5 PPI 29 | ABHD5 PLIN5 conf 61 | HNF4 split-luc 39
CCCCCc1nc2ccccc2c(=O)n1-c1ccccc1[N+](=O)[O-]	none
O=C1c2ccccc2-n2nncc2C2c3cc(Br)ccc3CCN12 (stereo not given)	none (no result: Rtt109 HAT inh, DAGLB inh)
Cc1ccc(C2NC(=S)NC(c3ccc(C)cc3)C23C(=O)NC(=O)NC3=O)cc1 (stereo not given)	none
Cc1ccc(S(=O)(=O)N2CCCC(C(=O)N3CCC4(CC3)OCCO4)C2)cc1 (stereo not given)	none
O=C1NC(=O)C2(CCCC2)C(=O)N1	none
O=c1[nH]sc2cc(F)ccc12	Myeloid diff MLP inconclusive, ABHD5 PLIN5 PPI 81 | ABHD5 PLIN5 conf 40 | HNF4 split-luc 113
COCCCn1c(N)c(C(=O)Nc2sc3c(c2C(=O)OC)CCCC3)c2nc3ccccc3nc21	Cardio protect 93
CNS(=O)(=O)c1ccc(N=Cc2c(O)n(-c3ccccc3)c(=O)[nH]c2=O)cc1	ABHD5 PLIN5 PPI 40 | ABHD5 PLIN5 conf inactive | HNF4 split-luc 22
CC1CCCCN1C(=O)Cn1cc(C=C2C(=O)N(C)C(=O)N(C)C2=O)c2ccccc21 (stereo not given)	none
O=C1NC(=O)N(Cc2ccc(F)cc2)C(=O)/C1=C\C=C\c1ccco1	ABHD5 PLIN5 PPI 29 | ABHD5 PLIN5 conf 96 | HNF4 split-luc 62
